The source of these data is ChEMBL document CHEMBL4513216, “Probing the Open Global Health Chemical Diversity Library for Multistage-Active Starting Points for Next-Generation Antimalarials” (ACS Infect Dis, 2020).

SMILES strings stand for the structures. The campaign covered roughly 68,000 compounds. About 2,700 (4%) showed an effect of 50% or more. Only a selection was taken, and strong results are over-represented in it overall.

The test system of the assay is Plasmodium berghei. The experiment in a line: Screen against P. berghei liver stage (PbLuc), transformed with Luciferase, at 2uM. Type of assay: functional, HepG2. Conditions: tested at 2 uM.
`Cc1cncc(C(=O)N2CCC3(CCCN(c4nncs4)C3)C2)c1` (centres undefined): the INHIBITION was -39.92%.

With `COCC1CC2(CCN(Cc3nccn3C)CC2)CN1c1ncccn1` (centres undefined), the INHIBITION is on record as 12.88%.

In the case of `O=C(c1ccncc1F)N1CCc2onc(COc3cccnc3)c2C1`, the INHIBITION amounted to 54.89%. Regarding `CCCC(=O)NS(=O)(=O)c1ccc(C#N)c(C(F)(F)F)c1`, the INHIBITION worked out at 4.68%. In the case of `CCn1cc(S(=O)(=O)N2CCC(C3CCCCN(C)C3=O)CC2)c(C)n1` (centres undefined), the INHIBITION is given as -12.21%.

For the molecule `CN(Cc1cc(F)ccc1C#N)CC(C)(CO)CO`, the INHIBITION amounted to 55.36%. Turning to `CCc1n[nH]c(C2CN(C(=O)c3ncoc3CC)CCO2)n1` (centres undefined), the INHIBITION was -15.34%. Turning to `Cc1ccc(CN2CC[C@H]3[C@H]2CCN3S(C)(=O)=O)s1`, the INHIBITION is given as -25.95%. Consider `NCCn1cc(C(=O)NCc2ccccc2-n2cccn2)nn1`, for which the INHIBITION was 28.67%.

Regarding `CCOc1ccc(Br)cc1C1CCCCN1` (centres undefined), the INHIBITION is -0.44%. Take `Cc1nc(C)c(C(=O)N2CCCC(c3cnccn3)C2)s1` (centres undefined): the INHIBITION was found to be 38.65%. `CC(CNC(=O)CCCc1ccccn1)c1ccsc1` (centres undefined): the INHIBITION came to 18.85%. For the molecule `Cc1cnn(C2CCCN(C(=O)c3ccnc(N(C)C)c3)C2)c1` (centres undefined), the INHIBITION was -21.91%. In the case of `O=C1CCSCC(C(=O)N2CCN(C3CCCCC3)CC2)N1` (centres undefined), the INHIBITION is recorded as 51.94%. Regarding `Cc1cc(S(=O)(=O)N2CCC(N3CCC(O)C3)CC2)c(Cl)cc1Cl` (centres undefined), the INHIBITION worked out at 55.73%. Then `O=C(NC1CC1)[C@@]12CCO[C@@H]1CCN(Cc1ccc3c(c1)OCO3)C2`, with -14.64%; and `Cc1ccccc1OC1CCN(CC(=O)Nc2ccn(C)n2)CC1`, with 9.02%; and `COC(=O)NCCC(=O)NC(C)Cc1ccccc1Br` (centres undefined), with 63.46%. Regarding `COCc1nc2cc(NCc3ncc[nH]3)ccc2o1`, the INHIBITION worked out at 12.94%.

As to `Cc1nn(C)c(C)c1C1CCCN1Cc1nc(-c2cccs2)no1` (centres undefined), the INHIBITION is 45.83%. Then `Cc1nc(N)cc(C2CCN2CCC(N)=O)n1` (centres undefined), with 11.32%.

In the case of `CN(Cc1noc(C2CC2)n1)C1CCN(CCn2cccn2)C1` (centres undefined), the INHIBITION was 10.1%. With `CCC(CNC(=O)Cc1c(C)noc1C)N1CCCC1` (centres undefined), the INHIBITION is -15.63%.

Consider `O=S(=O)(Cc1cccc(Cl)c1)CC(O)Cn1cccn1` (centres undefined), for which the INHIBITION is given as -17.17%. `CS(=O)(=O)Cc1nc(CN2CCC(C(F)(F)F)CC2)cs1`: the INHIBITION is 62.51%. For the molecule `Cc1nc(=O)c(CC(=O)N2C[C@H]3CC[C@@H](C2)N(CC2CCC2)C3)c[nH]1`, the INHIBITION amounted to 68.39%.

With `COc1ncccc1CNC(=O)c1csc(Br)c1`, the INHIBITION came out at -12.08%. Consider `COCCN1C[C@@H]2CCCO[C@@H]2[C@H](N(C)Cc2ccco2)C1`, for which the INHIBITION is 45.82%. To `COC(=O)CNC(=O)c1ccn(-c2ccc(Cl)c(Cl)c2)n1` belongs -14.28%; to `O=C(c1cnccn1)N1C[C@@H]2[C@@H](C1)OCC(=O)N2CC1CCCC1`, 31.65%.

As to `Cc1cnn(C2CCCN(C(=O)Cc3ccc4c(c3)CCO4)C2)c1` (centres undefined), the INHIBITION amounted to 11.95%. As for `Cc1n[nH]c(C)c1CCN(C)C(=O)C(c1cccnc1)N1CCOCC1` (centres undefined), the INHIBITION is 51.31%. As to `Cc1ccc(CN(Cc2[nH]cnc2C)C2CC(C)(C)NC(C)(C)C2)o1`, the INHIBITION was -13%.

Turning to `NCC1CCC2(CCN(C(=O)c3ccccn3)CC2)CO1` (centres undefined), the INHIBITION was -5.44%. Then `CCc1nc(N2CCCN(c3ncccn3)CC2)c2cnn(C)c2n1`, with 29.53%. As for `CN(C)C(=O)CNC(=O)c1cc2ccccc2nc1N1CCCC1`, the INHIBITION was 8.74%.

Regarding `Cc1cnc(N2CCc3c(CNc4ccnc(C)n4)cncc3C2)nc1`, the INHIBITION was -25.4%.

For the molecule `Cc1cc(C)c2nc(CN3CCCC(c4cc[nH]n4)C3)cc(O)c2c1` (centres undefined), the INHIBITION is -45.64%. With `O=C(NC1CCN(C2CC2)CC1)c1cc(Cl)ccc1-n1cnnn1`, the INHIBITION is listed as 19.04%.

Turning to `Cc1cnc(C2(C)CCN(Cc3cscn3)CC2)s1`, the INHIBITION is on record as 50.32%. Then `Cc1ccc(OCC(=O)N2CCOCC(O)(CN3CCCC3)C2)cc1C` (centres undefined), with 5.47%; and `Cc1ccsc1C(=O)N1CCCN(Cc2cscn2)CC1`, with 29.12%.

For the molecule `CS(=O)(=O)CCN1CCSCC1c1ccc(Cl)cc1` (centres undefined), the INHIBITION came out at 5.28%. In the case of `C1CCC(CNC2CCSCC2)(N2CCOCC2)CC1`, the INHIBITION is listed as 60.13%. As to `CCCC1COCCN1Cc1ccc(C(=O)O)cc1` (centres undefined), the INHIBITION was 55.7%. Then `CC(C)n1cnc(C2CN(C)c3ccc(C(=O)NC4CCCC4)cc32)n1` (centres undefined), with 9.36%; and `Cc1cc(NC(=O)C(C)Cn2cc(Br)cn2)no1` (centres undefined), with 0.55%; and `CC1CN(CC(=O)N2CCOCC2)CCN1Cc1nccn1C` (centres undefined), with 66.27%. For the molecule `FC(F)(F)Oc1ccc(-c2c[nH]c([C@@H]3COCCN3)n2)cc1`, the INHIBITION was found to be 12.28%.

`Cc1cccc2c1ccn2CC(=O)NC[C@@H]1CCCN2CCCC[C@H]12`: the INHIBITION is recorded as -7.52%. For the molecule `CC(C)Nc1nc2c(s1)C(=O)CN(CC1CC1)C2`, the INHIBITION was -17.3%.

Consider `Cc1nc2c(c(NCC(c3cccnc3)N3CCOCC3)n1)CCNC2` (centres undefined), for which the INHIBITION is recorded as -10.09%. To `CN(CCCOc1ccccc1)C(=O)c1csc(-c2nnc[nH]2)n1` belongs 35.94%; to `c1cncc(C2CC3(CCN(c4cnccn4)CC3)c3ccccc32)c1` (centres undefined), -8.91%. In the case of `COc1c(C2CCCN2C(=O)c2ccc(C(N)=O)s2)c(C)nn1C` (centres undefined), the INHIBITION amounted to -21.71%. Turning to `CCCN(C)c1ccc(C(=O)Nc2c(C)nn(C(C)C)c2C)cc1`, the INHIBITION amounted to -17.64%. To `CCn1cnnc1CNC(=O)N1CCC(C(=O)NC)CC1` belongs -29.11%; to `c1cnc(N2C[C@H]3CN(CC4CCOC4)C[C@H]3C2)nc1` (some centres undefined), 55.44%; to `C/C(NC(=O)c1cccs1)=C1\C(=O)C[C@@H]2[C@H]1C2(C)C`, 21.57%.

As to `CS(=O)(=O)Cc1cc(Cl)c2c(c1)OCCCO2`, the INHIBITION was found to be 45.82%.

For `Cc1sc2nc(CCN)nc(N3CCN(S(C)(=O)=O)CC3)c2c1C`, the INHIBITION came out at 20.77%.

Consider `CC(O)C1CCN(C(=O)Nc2nc(-c3ccccc3)ns2)CC1` (centres undefined), for which the INHIBITION is -65.84%. In the case of `CCn1cnnc1C1CCN(C(=O)c2cc(F)ccc2OC)CC1`, the INHIBITION is 27.5%. To `Nc1nnc(SCC(=O)c2cc3c(cc2Cl)NC(=O)C3)s1` belongs 9.42%; to `CCn1nccc1CN(C)C(=O)Cn1nc(C)cc1C`, -47.19%; to `N#Cc1ncn(CCC(=O)Nc2cccc(Cl)c2)n1`, 7.13%. On to `Cc1cc(C)n(CC2CCCN2C(=O)c2c(C)noc2C)n1` (centres undefined), for which the INHIBITION was determined as -27.28%. `O=C(C1CNCCO1)N1CCC(c2cc(N3CCCC3)ncn2)CC1` (centres undefined): the INHIBITION came out at 37.15%. For the molecule `CN(C)C(=O)c1cn[nH]c1C1CCCN1Cc1nccn1C` (centres undefined), the INHIBITION stood at 11.2%.
